Sampled rows, rich in hits. Any-hit rate of the full collection: about 11%.
NPR1 antag: human Npr1 receptor antagonism | P16066 | HEK293 hNpr1 GloSensor cGMP, ANP-stimulated luminescence | Potency, µM (top dose mostly 46.3 µM), for the others: top-dose activity change, negative = inhibition, hits mostly inhibitors | hit rate 1.6% among 76,000 | AID 1347048; calls by dose curve; also: % is scaled to controls: 0 for no effect and ±100 for the full control effect; nearly all actives have a fitted effect of over 60% in size
Target sequence (P16066 whole entry, looked up): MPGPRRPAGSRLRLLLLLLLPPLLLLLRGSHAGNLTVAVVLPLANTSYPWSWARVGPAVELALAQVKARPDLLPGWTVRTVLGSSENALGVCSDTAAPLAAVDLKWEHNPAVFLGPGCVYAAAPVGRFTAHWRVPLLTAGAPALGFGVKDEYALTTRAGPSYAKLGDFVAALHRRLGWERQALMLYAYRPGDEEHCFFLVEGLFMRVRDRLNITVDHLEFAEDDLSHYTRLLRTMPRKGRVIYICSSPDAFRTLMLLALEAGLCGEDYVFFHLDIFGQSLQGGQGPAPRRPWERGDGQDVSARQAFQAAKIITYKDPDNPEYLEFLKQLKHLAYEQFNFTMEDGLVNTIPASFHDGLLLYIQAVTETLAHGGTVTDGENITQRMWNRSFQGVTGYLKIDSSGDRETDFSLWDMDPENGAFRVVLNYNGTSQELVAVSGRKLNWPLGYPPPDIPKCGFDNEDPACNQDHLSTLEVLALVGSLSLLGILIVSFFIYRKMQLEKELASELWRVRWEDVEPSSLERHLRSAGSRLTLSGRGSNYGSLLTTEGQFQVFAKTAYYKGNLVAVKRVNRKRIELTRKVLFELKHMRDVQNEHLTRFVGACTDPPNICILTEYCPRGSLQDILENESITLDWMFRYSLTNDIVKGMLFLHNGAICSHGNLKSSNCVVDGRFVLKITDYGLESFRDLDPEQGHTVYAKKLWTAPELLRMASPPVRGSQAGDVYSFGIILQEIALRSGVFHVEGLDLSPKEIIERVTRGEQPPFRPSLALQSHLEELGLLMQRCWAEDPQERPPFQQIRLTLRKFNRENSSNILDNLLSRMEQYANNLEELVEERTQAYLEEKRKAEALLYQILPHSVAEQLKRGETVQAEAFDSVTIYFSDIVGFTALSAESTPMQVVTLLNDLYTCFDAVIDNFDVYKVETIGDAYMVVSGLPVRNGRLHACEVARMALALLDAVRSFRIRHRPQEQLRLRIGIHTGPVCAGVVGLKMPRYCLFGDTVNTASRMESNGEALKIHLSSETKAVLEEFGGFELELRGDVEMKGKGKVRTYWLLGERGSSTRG
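HEK293 cells stably expressing human Npr1 and cGMP GloSensor pGS-40F, loaded 2 h with 2% GloSensor reagent, given compound 30 min at room temperature. Luminescence read before and 20 min after 0.1 nM hNppA.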
NIH3T3 tox: cytotoxic compounds in NIH 3T3 cells. NIH 3T3 viability, CellTiter-Glo ATP luminescence, 48-72 h. Potency, µM (doses to about 96.7 µM), for the others: at the highest dose activity change, negative = cytotoxicity, usual class: inhibitors. hit rate 4.3% among 94,000; also: % is scaled to controls: 0 for no effect and ±100 for the full control effect; nearly all actives have a fitted effect of over 55% in size
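Cytotoxicity was measured by CellTiter-Glo ATP luminescence after 48 or 72 h compound exposure at 37 °C. Mouse NIH 3T3 fibroblasts were seeded at 400 cells/well and dosed by 23 nL pin transfer.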
FLuc inh-1: inhibitors of firefly (Photinus pyralis) luciferase; P08659; purified P. pyralis luciferase, luminescence, biochemical; Potency, µM (titrated, usually from 115 µM), usual class: inhibitors; hit rate 2.5% among 76,000; AID 1347043; also: % is scaled to controls: 0 for no effect and ±100 for the full control effect; nearly all actives have a fitted effect of over 65% in size
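Biochemical qHTS: compound (6-point titration) added to 10uM D-luciferin plus 10uM ATP in Tris acetate pH 7.5 buffer with Mg, Tween-20 and BSA, then purified enzyme at 10nM; light output imaged.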
HEK cytotox: cytotoxic compounds in HEK 293 cells; hit rate 6.6% among 94,000; AID 1345083; Potency, µM (doses to about 115 µM), without a hit: at the top dose activity change, negative = cytotoxicity, actives largely listed as inhibitors; HEK 293 viability, ATP luminescence (CellTiter-Glo), 48-72 h; also: % is scaled to controls: 0 for no effect and ±100 for the full control effect; nearly all actives have a fitted effect of over 60% in size
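Luminescence from cellular ATP, measured with CellTiter-Glo, indicates HEK 293 viability. Cells plated at 250 cells/well are treated with compound for 48 or 72 hr at 37 degree Celsius before reagent addition.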
FLuc SDR -ATP: binders stabilizing firefly luciferase, without ATP; shares compounds with FLuc inh-1; Purified FLuc-C-HiBiT, Nano-Glo HiBiT luminescence, no ATP; Potency, µM (series often up to 32.7 µM), inactives show at the top dose activation (signal gain), usual class: activators; hit rate 7.8% among 1,300; also: nearly all actives have a fitted effect of over 55% in size
FLuc SDR ATP: binders stabilizing firefly luciferase, plus ATP; shares compounds with FLuc inh-1; Potency, µM (highest dose often 32.7 µM), without a hit: top-dose activation (gain of signal), usual class: activators; AID 1963319; purified FLuc-C-HiBiT + ATP, HiBiT complementation luminescence; hit rate 8.7% among 1,300;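 also: signal reports ligand binding via conformational change of the enzyme rather than luciferase catalysis; % of control where 0% means no effect; nearly all actives have a fitted effect of over 55% in size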
FLuc inh-2: blocks firefly luciferase enzymatic activity | AID 1963320 | shares compounds with FLuc inh-1 | purified FLuc-C-HiBiT enzyme, luciferin luminescence | Potency, µM (top dose mostly 32.7 µM), inactives show at the top dose activity change, negative = inhibition, hits mostly inhibitors | hit rate 42% among 1,300; also: % is scaled to controls: 0 for no effect and ±100 for the full control effect; nearly all actives have a fitted effect of over 70% in size
The depositor's hits bear a star; i = inactive; ? = inconclusive; · = no result shown; [ ] = dose if it differs, or a comment. Unless noted, calls follow the shape of the dose curve; as a rule, active = well fitted curve in the direction sought with a large enough effect; inconclusive = small, poorly fitted or top-dose-only effect, or another doubt; inactive = no such curve, though single readings can be large; an effect the other way counts as inactive or inconclusive. Potency is read from the fitted curve at half-maximal effect.

SMILES	NPR1 antag	NIH3T3 tox	FLuc inh-1	HEK cytotox	FLuc SDR -ATP	FLuc SDR ATP	FLuc inh-2
CC(C)NC(=O)C1CCN(Cc2ccccc2-c2cccnc2)CC1	·	-23%	·	-12%	·	·	·
CC1CCCN(c2ncnc3c2cnn3-c2cccc(Cl)c2)C1 (centres undefined)	·	·	·	·	11µM*	?	0.79µM*
COc1ccc(CN2CC(O)CN(C(=O)c3cccc(C(F)(F)F)c3)CC2=O)cc1 (centres undefined)	·	-25%	·	?	·	·	·
COCc1nncn1C1CCN(C(=O)c2cc(C)cc(C)c2)CC1	4%	i	i	-4%	·	·	·
O=C(NC1CCCC1)N1CCCC(C(=O)N2CCC(c3nc4ncccc4[nH]3)CC2)C1 (centres undefined)	·	-10%	·	i	·	·	·
Cc1ccccc1-c1nn(-c2ccc(F)cc2F)cc1CN1CCCC1CCO (centres undefined)	2%	-11%	i	?	·	·	·
Cc1ccc(C(=O)O)cc1Nc1nc2ccccc2n2nnnc12	·	·	·	·	13%	11%	?
COc1ccc(NC(=O)Nc2cccc(-c3ccc(N4CCOCC4)nn3)c2)cc1F	10µM*	-21%	0.4µM*	?	?	?	0.88µM*
c1cncc(COc2cc3c(cn2)NCCN(Cc2ccsc2)C3)c1	-10%[70.6 µM]	-26%[138 µM]	i	?	·	·	·
Cc1ccc(C2Cn3nnc(C(=O)N4CCC(C(=O)NCCc5cccs5)CC4)c3CO2)cc1 (centres undefined)	-1%	-10%	10µM*	1%	12%	?	?
C[C@@]12CO[C@H](c3ccccc3)C[C@@H]1C[C@@H](N1CCN(Cc3ccc(F)cc3)CC1)C2	·	-37%	·	?	·	·	·
CC(=O)Nc1cccc(-c2ccc3c(n2)CN(Cc2nc4ccccc4s2)C(=O)CO3)c1	-7%	?	?	?	·	·	·
O=C(Cc1ccccc1Cl)N1CCCN(c2cc(-c3ccccc3)[nH]n2)CC1	-9%	?	i	?	·	·	·
CCCn1c(C)cnc1CC1CCN(C(=O)c2ccccc2F)CC1	·	-34%	·	-31%	·	·	·
Cc1ccccc1CN1CCC2OCCN(CCc3ccccc3)C(=O)C2C1 (centres undefined)	-1%[70.6 µM]	?	i	?	·	·	·
O=C1N(CC2CC2)CCOC12CCN([S+](=O)([O-])c1ccccc1)CC2	-2%[70.6 µM]	?	i	-17%[172 µM]	·	·	·
CC(C)COc1ccc(C(=O)Nc2onc3c2CCCC3)cc1	·	·	·	·	28%	?	2µM*
Cc1cccc2c1nc1n2[C@@H](CNC2CCN(C)CC2)COC1	-1%[70.6 µM]	5%[138 µM]	i	i	·	·	·
Fc1ccccc1-c1n[nH]c2c1CN(Cc1cccn1-c1nccs1)CC2	-11%	-34%	i	?	·	·	·
Cc1nn(-c2ccc(C(C)C)cc2)c(C)c1[C@@H]1C=C[C@@H](NC(=O)NC(C)C)C1	32µM*	28µM*	3.5µM*	22µM*	16%[49.3 µM]	20%[49.3 µM]	?
N#Cc1cccc(C(=O)N2CCCN(Cc3ccncc3)C(c3ccccc3)CC(=O)NCC2)c1 (centres undefined)	-1%	-3%	i	4%	·	·	·
COc1ccc(-c2ncc3c(n2)OCCN(c2ccccc2)C3=O)cc1F	16µM*	?	0.71µM*	-27%[172 µM]	?	?	3.2µM*
Cn1cnc(S(=O)(=O)N2CCCC(C(=O)NC3CCCCC3)CCNC(=O)CC2)c1 (centres undefined)	2%	-18%	i	0%	·	·	·
O=C(Nc1cccc(F)c1)C1CCN(C(=O)c2ncn3c2COC(c2ccccc2)C3)CC1 (centres undefined)	?	-1%	1µM*	6%	10%	0.99µM*	0.88µM*

Assay outcomes (PubChem)
